FBW7 act: FBW7 E3 ligase activators, primary screen, biochemical, AlphaScreen, human; F-box/WD repeat-containing protein 7 (Homo sapiens), Q969H0; AlphaScreen FBW7–phospho-cyclin E peptide binding, activator screen; normalized activity (activation), % at 26.1 µM; 650,000 compounds, 0.13% hits; AID 1259310, 2017; in the data active means normalized activity above about 1.9%;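 further: purified mutant Fbw7 with reduced substrate affinity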
MITF primary: MITF inhibitors, primary screen, biochemical, AlphaScreen, human; Microphthalmia-associated transcription factor (Homo sapiens), O75030; AID 1259374, 2018; inhibition, % at 2.6 µM; AlphaScreen MITF homodimerization, bead proximity signal; 650,000 compounds, 0.91% hits; in the data active means inhibition above about 50%;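 further: 0% = vehicle wells with protein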
GPR151 ag: activators of human GPR151, primary screen, cell-based, PathHunter beta-arrestin, luminescence; PathHunter beta-arrestin GPR151 cells; activation, % at 11.2 µM; 650,000 compounds, 1% hits; AID 1508602, 2020; in the data active means activation above about 4.9%;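 further: 0% = median of compound wells and 100% = cells with positive control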
TEAD-YAP inh: TEAD-YAP interaction inhibition, primary screen, TEAD-YAP interaction inhibitor project, luminescence, HEK-TIYL cells; TEAD-Gal4/YAP UAS-luciferase luminescence; inhibition, % at 9.12 µM; 640,000 compounds, 1.4% hits; in the data active means inhibition above about 32%;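 further: 0% = median of test compound wells and 100% = reference inhibitor wells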
GPR151 confirm: GPR151 activators, triplicate retest, confirmation, cell-based, PathHunter beta-arrestin, luminescence | activation, % at 11.2 µM | GPR151 PathHunter beta-arrestin cells, 90 min; % of EA-reagent control over plate median | shares compounds with GPR151 ag | 6,700 tested, under 10 active;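 active means mean percent activation across replicates above the confirmation screen cutoff of 4.91%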
GPR119 counter: GPR119 activators in beta-arrestin cells, counter-screen for GPR151 activator project, cell-based, PathHunter beta-arrestin, luminescence, triplicate | 6,700 compounds, 0.3% hits | 90 min; 0 = compound-well median, 100 = enzyme-acceptor control | shares compounds with GPR151 ag | activation, % at 11.2 µM;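 active means mean percent activation in the counterscreen above 29.09%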;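 further: counterscreen on off-target GPR119 to flag nonselective hits from the GPR151 activator screen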
Numbers without * were called inactive; / = no result shown; ! = not confirmed by another sample. The list is not random: actives were taken first. Their share in the collection is about 3.5%.

SMILES	FBW7 act	MITF primary	GPR151 ag	TEAD-YAP inh	GPR151 confirm	GPR119 counter
CCOC(=O)C1=C(C)OC(N)=C(C#N)C12C(=O)N1c3c(cc(CC)cc32)C(C)CC1(C)C (centres undefined)	0	11	9.0*	4	0	-8
O=C(c1ccc2c(c1)ncn2-c1ccc(OCc2ccccc2)cc1)N1CCC2(CC1)OCCO2	0	-2	2	42*	/	/
O=C(CN1CCN(C(=O)Cc2cccs2)CC1)c1ccco1	0	3	1	-2	/	/
CN1CCN(c2ccc([N+](=O)[O-])cc2C=O)CC1	0	13	5.9*	1	1	7
COC(=O)C1=C(N)OC2=C(C(=O)CC(C)(C)C2)C12C(=O)Nc1ccc(Br)cc12 (centres undefined)	0	-3	0	4	/	/
O=C1OC(c2cncc(Br)c2)=N/C1=C\c1ccc(Cl)cc1Cl	0	2	-1	-2	/	/
O=C(c1ccccc1Cl)c1cc([N+](=O)[O-])ccc1-n1cccc1	0	9	1	51*	/	/
N#Cc1c(Cl)c(Cl)nc(N2CCCNCC2)c1Cl	0	-5	6.1*	0	1	13
O=C1NC(=S)NC(=O)C1=Cc1ccc(I)o1	-2	63*	5.7*	3	-1	-9
Cc1cc(C)[n+](-c2ccccc2)c2[nH]c(=O)[nH]c(=O)c12	1	8	2	-5	/	/

Source: PubChem BioAssay (The Scripps Research Institute Molecular Screening Center)
